# PubChem BioAssay (NCATS)
# Records with an inconclusive call do not appear. Calls of active or inactive are those of the source. Calls follow the shape of the dose curve; as a rule, active = well fitted curve in the direction sought with a large enough effect; inconclusive = small, poorly fitted or top-dose-only effect, or another doubt; inactive = no such curve, though single readings can be large; an effect the other way counts as inactive or inconclusive.
# Key:
# [1] = qHTS of pediatric cancer cell lines to identify multiple opportunities for drug repurposing: Primary screen for control Hh wild type fibroblast cells (AID 1347106); also: nearly all actives have a fitted effect of over 55% in size
# In short: (§1)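 Cells (500-1,000/well) in growth media were settled 5 h at 37 degrees C, then given compounds for 48 h. Viability was read as CellTiter-Glo luminescence. Primary runs used MIPE at 11 points (0.78 nM-46 µM) and NPC at 8 points (0.59 nM-46 µM); follow-ups used 11 points.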
# [2] = qHTS of pediatric cancer cell lines to identify multiple opportunities for drug repurposing: Confirmatory screen for NB1643 cells (AID 1347109); also: nearly all actives have a fitted effect of over 45% in size
# In short: as §1
# [3] = qHTS of pediatric cancer cell lines to identify multiple opportunities for drug repurposing: Confirmatory screen for A673 cells (AID 1347110);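 also: cells exposed to compound for 48 h before the viability read; nearly all actives have a fitted effect of over 65% in size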
# In short: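 Forty-eight-hour viability assay. Follow-up compounds ran at 11-point dilutions; positive control bortezomib at 2.3 uM final, neutral control DMSO.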
# [4] = qHTS of pediatric cancer cell lines to identify multiple opportunities for drug repurposing: Confirmatory screen for SK-N-MC cells (AID 1347111);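 also: cells exposed to compound for 48 h before the readout; nearly all actives have a fitted effect of over 70% in size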
# In short: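 Metabolically active cells were quantified by ATP-dependent luminescence (CellTiter-Glo, 15 min at room temperature) following 48 h treatment. Cells had been plated at 500-1,000 per well and settled for 5 h beforehand.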
# [5] = qHTS of pediatric cancer cell lines to identify multiple opportunities for drug repurposing: Confirmatory screen for DAOY cells (AID 1347114); also: nearly all actives have a fitted effect of over 65% in size
# In short: (§2)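 Viability measured as metabolically active cells via CellTiter-Glo luminescence following 48 hours of compound exposure, 11-point dilutions in confirmatory testing. 500-1,000 cells/well plated 5 hours before dosing; controls were DMSO and 2.3 µM bortezomib.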
# [6] = qHTS of pediatric cancer cell lines to identify multiple opportunities for drug repurposing: Confirmatory screen for NB-EBc1 cells (AID 1347115);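 also: cells exposed to compound for 48 h before the viability read; nearly all actives have a fitted effect of over 45% in size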
# In short: as §1
# [7] = qHTS of pediatric cancer cell lines to identify multiple opportunities for drug repurposing: Confirmatory screen for SJ-GBM2 cells (AID 1347116); also: nearly all actives have a fitted effect of over 60% in size
# In short: as §2
# [8] = qHTS of pediatric cancer cell lines to identify multiple opportunities for drug repurposing: Confirmatory screen for BT-37 cells (AID 1347117); also: nearly all actives have a fitted effect of over 55% in size
# In short: as §1
# [9] = qHTS of pediatric cancer cell lines to identify multiple opportunities for drug repurposing: Confirmatory screen for TC32 cells (AID 1347118);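 also: cells exposed to compound for 48 h before the read; nearly all actives have a fitted effect of over 65% in size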
# In short: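 Measured quantity: luminescence from CellTiter-Glo, reflecting metabolically active TC32 cells following 48 h of compound. Curves came straight from multi-point titrations, with 8 or 11 points in primary and 11 in confirmatory screening.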
# [10] = qHTS of pediatric cancer cell lines to identify multiple opportunities for drug repurposing: Confirmatory screen for MG 63 (6-TG R) cells (AID 1347119); also: nearly all actives have a fitted effect of over 55% in size
# In short: as §1
# [11] = qHTS of pediatric cancer cell lines to identify multiple opportunities for drug repurposing: Confirmatory screen for U-2 OS cells (AID 1347122); also: nearly all actives have a fitted effect of over 65% in size
# In short: as §1
# [12] = qHTS of pediatric cancer cell lines to identify multiple opportunities for drug repurposing: Confirmatory screen for Rh41 cells (AID 1347123);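 also: 48 h compound exposure; nearly all actives have a fitted effect of over 60% in size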
# In short: as §1
# [13] = qHTS of pediatric cancer cell lines to identify multiple opportunities for drug repurposing: Confirmatory screen for Rh18 cells (AID 1347125); also: nearly all actives have a fitted effect of over 55% in size
# In short: as §1
# [14] = qHTS of pediatric cancer cell lines to identify multiple opportunities for drug repurposing: Confirmatory screen for Rh30 cells (AID 1347126); also: nearly all actives have a fitted effect of over 55% in size
# In short: as §1
# [15] = qHTS of pediatric cancer cell lines to identify multiple opportunities for drug repurposing: Confirmatory screen for control Hh wild type fibroblast cells (AID 1347121); also: nearly all actives have a fitted effect of over 70% in size
# In short: as §1
# [16] = qHTS of pediatric cancer cell lines to identify multiple opportunities for drug repurposing: Primary screen for Rh30 cells (AID 1347107); also: nearly all actives have a fitted effect of over 75% in size
# In short: as §1
# [17] = qHTS of pediatric cancer cell lines to identify multiple opportunities for drug repurposing: Primary screen for Rh41 cells (AID 1347108); also: nearly all actives have a fitted effect of over 70% in size
# In short: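 Viability was measured as metabolically active cells after 48 hours of treatment, read by CellTiter-Glo luminescence. Compounds were tested at multiple final concentrations, giving concentration-response curves.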
# [18] = qHTS of pediatric cancer cell lines to identify multiple opportunities for drug repurposing: Confirmatory screen for LAN-5 cells (AID 1347113); also: nearly all actives have a fitted effect of over 65% in size
# In short: as §1
# [19] = qHTS of pediatric cancer cell lines to identify multiple opportunities for drug repurposing: Confirmatory screen for RD cells (AID 1347124)
# In short: as §1
# [20] = qHTS of pediatric cancer cell lines to identify multiple opportunities for drug repurposing: Confirmatory screen for BT-12 cells (AID 1347112); also: nearly all actives have a fitted effect of over 55% in size
# In short: as §1
# Potency is read from the fitted curve at half-maximal effect.
smiles,measurement,setting,value
CC(C)[C@H](C(=O)Nc1ccc(C(=O)NO)cc1)c1ccccc1,Potency,[1],16600 nM (active)
same,Potency,[2],585 nM (active)
same,Potency,[3],1040 nM (active)
same,Potency,[4],465 nM (active)
same,Potency,[5],2330 nM (active)
same,Potency,[6],928 nM (active)
same,Potency,[7],1470 nM (active)
same,Potency,[8],1040 nM (active)
same,Potency,[9],737 nM (active)
same,Potency,[10],657 nM (active)
same,Potency,[11],657 nM (active)
same,Potency,[12],1170 nM (active)
same,Potency,[13],827 nM (active)
same,Potency,[14],2330 nM (active)
COc1ccc(C=Cc2cc(OC)c(OC)c(OC)c2)cc1O,Potency,[1],inactive
same,Potency,[3],18.5 nM (active)
same,Potency,[4],16.5 nM (active)
same,Potency,[5],73.7 nM (active)
same,Potency,[6],14.7 nM (active)
same,Potency,[8],14.7 nM (active)
same,Potency,[9],13.1 nM (active)
same,Potency,[10],10.4 nM (active)
same,Potency,[15],inactive
same,Potency,[11],26.1 nM (active)
same,Potency,[12],10.4 nM (active)
same,Potency,[14],inactive
CCCCOc1c(C(=O)c2c(F)cc(C)cc2F)cnc2n[nH]cc12,Potency,[16],inactive
same,Potency,[17],18700 nM (active)
CC(C)(O)c1cc2nc(-c3cnc(N)nc3)nc(N3CCOCC3)c2s1,Potency,[16],5260 nM (active)
same,Potency,[17],372 nM (active)
same,Potency,[2],1470 nM (active)
same,Potency,[3],1850 nM (active)
same,Potency,[4],1170 nM (active)
same,Potency,[18],737 nM (active)
same,Potency,[8],1650 nM (active)
same,Potency,[9],827 nM (active)
same,Potency,[10],369 nM (active)
Cc1nc2cnc3ccc(C#Cc4cccnc4)cc3c2n1-c1ccc(C(C)(C)C#N)cc1,Potency,[16],469 nM (active)
same,Potency,[17],83.3 nM (active)
same,Potency,[2],12000 nM (active)
same,Potency,[3],2690 nM (active)
same,Potency,[4],1700 nM (active)
same,Potency,[5],13500 nM (active)
same,Potency,[7],6760 nM (active)
same,Potency,[8],1510 nM (active)
same,Potency,[9],676 nM (active)
same,Potency,[11],2140 nM (active)
same,Potency,[12],851 nM (active)
same,Potency,[19],12000 nM (active)
same,Potency,[13],1910 nM (active)
same,Potency,[14],1350 nM (active)
O=C(C=Cc1cccnc1)NCCCCC1CCN(C(=O)c2ccccc2)CC1,Potency,[1],inactive
same,Potency,[2],inactive
same,Potency,[3],inactive
same,Potency,[4],inactive
same,Potency,[5],inactive
same,Potency,[8],inactive
same,Potency,[10],inactive
same,Potency,[15],inactive
same,Potency,[11],inactive
same,Potency,[12],inactive
same,Potency,[14],inactive
CNC(=O)c1ccccc1Nc1nc(Nc2ccc(N3CCOCC3)cc2OC)ncc1Cl,Potency,[16],1320 nM (active)
same,Potency,[17],935 nM (active)
same,Potency,[2],369 nM (active)
same,Potency,[3],1040 nM (active)
same,Potency,[4],737 nM (active)
same,Potency,[6],8270 nM (active)
same,Potency,[7],9270 nM (active)
same,Potency,[8],13100 nM (active)
same,Potency,[9],827 nM (active)
same,Potency,[10],261 nM (active)
same,Potency,[15],inactive
same,Potency,[11],13100 nM (active)
same,Potency,[12],928 nM (active)
same,Potency,[13],4140 nM (active)
same,Potency,[14],inactive
Cc1[nH]nc2ccc(-c3cncc(OC[C@@H](N)Cc4ccccc4)c3)cc12,Potency,[17],4690 nM (active)
same,Potency,[2],1170 nM (active)
same,Potency,[3],1510 nM (active)
same,Potency,[4],2330 nM (active)
same,Potency,[18],3290 nM (active)
same,Potency,[5],4270 nM (active)
same,Potency,[8],2930 nM (active)
same,Potency,[9],2930 nM (active)
same,Potency,[10],3690 nM (active)
same,Potency,[15],23300 nM (active)
same,Potency,[13],8270 nM (active)
same,Potency,[14],47900 nM (active)
COc1ccc(C(=O)CC2(O)C(=O)Nc3c(Cl)ccc(Cl)c32)cc1 (stereo not given),Potency,[17],3720 nM (active)
CC1(C)CC(=O)c2c(C(F)(F)F)nn(-c3ccc(C(N)=O)c(NC4CCC(OC(=O)CN)CC4)c3)c2C1 (stereo not given),Potency,[17],372 nM (active)
Cc1ccc2nc(NC(=O)CSc3nc4c(c(=O)n3-c3ccccc3)SCC4)sc2c1,Potency,[17],14800 nM (active)
same,Potency,[3],1040 nM (active)
same,Potency,[4],11700 nM (active)
same,Potency,[20],3290 nM (active)
same,Potency,[5],7370 nM (active)
same,Potency,[9],8270 nM (active)
same,Potency,[10],5220 nM (active)
same,Potency,[15],14700 nM (active)
same,Potency,[12],20800 nM (active)
same,Potency,[13],inactive
same,Potency,[14],inactive
COc1ccc(-c2cc3c(C)nc(N)nc3n(C3CCC(OCCO)CC3)c2=O)cn1 (stereo not given),Potency,[17],118 nM (active)
same,Potency,[2],inactive
same,Potency,[3],1170 nM (active)
same,Potency,[18],inactive
same,Potency,[5],inactive
same,Potency,[7],inactive
same,Potency,[8],inactive
same,Potency,[10],inactive
same,Potency,[15],inactive
same,Potency,[11],inactive
same,Potency,[19],inactive
same,Potency,[13],inactive
same,Potency,[14],inactive
O=C(c1ccc(Nc2nccc(-c3cc4ccccc4s3)n2)cc1)N1CCC(N2CCCC2)CC1,Potency,[17],18700 nM (active)
CN(C)Cc1c(C(=O)NCCOc2ccc(C(=O)NO)cc2)oc2ccccc12,Potency,[16],4690 nM (active)
same,Potency,[2],465 nM (active)
same,Potency,[3],1310 nM (active)
same,Potency,[4],585 nM (active)
same,Potency,[5],2610 nM (active)
same,Potency,[7],1470 nM (active)
same,Potency,[8],1170 nM (active)
same,Potency,[9],737 nM (active)
same,Potency,[10],1470 nM (active)
same,Potency,[11],657 nM (active)
same,Potency,[12],293 nM (active)
same,Potency,[19],1650 nM (active)
same,Potency,[13],827 nM (active)
same,Potency,[14],1650 nM (active)
COC(=O)Nc1ccc(-c2nc(N3CCOCC3)c3cnn(C4CCN(Cc5cccnc5)CC4)c3n2)cc1,Potency,[17],132 nM (active)
same,Potency,[2],inactive
same,Potency,[3],1310 nM (active)
same,Potency,[4],1040 nM (active)
same,Potency,[8],928 nM (active)
same,Potency,[9],1310 nM (active)
same,Potency,[10],1850 nM (active)
same,Potency,[11],11700 nM (active)
same,Potency,[12],1310 nM (active)
same,Potency,[14],5850 nM (active)
